Screening data from PubChem.
Rows were chosen to be rich in hits. Some 0.86% of all compounds tested hit in one or more screens of this group.
FEN1 inhibitor = human FEN1 inhibition | 390,000 tested, 0.35% active | Potency, µM (top dose mostly 114 µM), inactives show at the top dose activity change, negative = inhibition, most hits filed as inhibitors | Recombinant FEN1 flap cleavage, fluorescence, 15 min | P39748; also: nearly all actives have a fitted effect of over 65% in size
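Reaction started by adding substrate (50 nM final) to 10 nM enzyme after 15 min room-temperature compound preincubation. Reads at 0 and 15 min, with data normalized and fitted to a four-parameter Hill equation.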
RECQ1 inh = inhibitors of human RECQ1 DNA helicase | RECQ1 DNA unwinding, red fluorescence kinetic read | 240,000 tested, 0.54% active | Potency, µM (highest dose often 57.3 µM), for the others: at the highest dose activity, negative = inhibition, actives largely listed as inhibitors | P46063;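 also: plate controls were vehicle for no effect and no enzyme for full effect; nearly all actives have a fitted effect of over 30% in size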
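50 nM RECQ1T1 preincubated 15 min with compound in Tris pH 8.0 buffer with MgCl2, DTT, Tween-20 and 2.5 ug/ml poly(dI-dC); started with 200 nM TAMRA/BHQ-2 forked duplex and 2 mM ATP. Unwinding read as fluorescence (525/598 nm), two reads 2 h apart.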
PGK inhibitor = blocks T. brucei phosphoglycerate kinase; 380,000 tested, 0.043% active; AID 602233; Potency, µM (titrated, usually from 57.5 µM), for inactives: top-dose activity change, negative = inhibition, most hits filed as inhibitors; PGK/GAPDH coupled, Kinase-Glo luminescence, 60 min; also: nearly all actives have a fitted effect of over 60% in size
Target sequence (P07378 whole entry, looked up): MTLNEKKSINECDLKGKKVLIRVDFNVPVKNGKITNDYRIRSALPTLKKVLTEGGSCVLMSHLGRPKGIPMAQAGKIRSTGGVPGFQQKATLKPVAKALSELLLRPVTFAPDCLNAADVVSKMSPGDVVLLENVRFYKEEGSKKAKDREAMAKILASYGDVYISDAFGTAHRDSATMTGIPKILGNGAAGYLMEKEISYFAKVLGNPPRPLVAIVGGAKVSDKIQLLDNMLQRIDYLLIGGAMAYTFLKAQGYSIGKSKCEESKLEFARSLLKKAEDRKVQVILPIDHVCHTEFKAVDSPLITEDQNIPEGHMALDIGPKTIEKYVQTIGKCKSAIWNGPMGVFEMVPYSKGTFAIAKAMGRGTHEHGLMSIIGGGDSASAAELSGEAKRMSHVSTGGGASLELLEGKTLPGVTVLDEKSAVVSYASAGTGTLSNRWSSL
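Recombinant glycosomal PGK reaction used 1,3-bisphosphoglycerate generated in-well by GAPDH (100nM final) in 100mM TEA pH 7.6, 5mM MgCl2, 0.01% Tween-20. After 60 minutes at room temperature, ATP was read by Kinase-Glo Plus luminescence end-point.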
BLM inh = inhibitors of human Bloom syndrome helicase BLM. Potency, µM (titrated, usually from 56.1 µM), without a hit: at the highest dose activity change, negative = inhibition, actives largely listed as inhibitors. P54132. 350,000 tested, 0.2% active. recombinant BLM DNA unwinding, fluorescence dequenching;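 also: plate controls were vehicle for no effect and no enzyme for full effect; nearly all actives have a fitted effect of over 35% in size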
APE1 inh-1 = blocks human APE1 abasic DNA cleavage; P27695; recombinant APE1, TAMRA/BHQ-2 abasic DNA cleavage fluorescence; Potency, µM (highest dose often 65.8 µM), inactives show at the top dose activity change, negative = inhibition, usual class: inhibitors; 350,000 tested, 0.35% active; AID 2517;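 also: plate controls were vehicle for no effect and reference inhibitor for full effect; nearly all actives have a fitted effect of over 55% in size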
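Step 1: APE1 (0.75 nM) with compound, 15 min RT. Step 2: add 50 nM fluorophore/quencher THF duplex. Step 3: three fluorescence reads 60 s apart (525/598 nm); read 3 minus read 1 = reaction progress.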
GLS inh = inhibitors of human glutaminase (GLS) | GLS enzymatic activity, qHTS titration | Potency, µM (highest dose often 45.5 µM), inactives show at the highest dose activity change, negative = inhibition, hits mostly inhibitors | 410,000 tested, 0.21% active
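Assay buffer: 45 mM KH2PO4 pH 8.2, 0.02% Tween-20. hKGA acts on L-glutamine (1 mM solution added); product glutamate is reported by an oxidase/peroxidase Amplex Red coupling, with fluorescence taken at baseline and 30 min.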
APE1 dye cs = DNA dye displacement counter-screen activity; shares compounds with APE1 inh-1; DNA fluorescent dye displacement counterscreen, fluorescence; Potency, µM (highest dose often 28.5 µM), for the others: top-dose activity change, negative = inhibition, usual class: inhibitors; 480 tested, 7% active;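 also: loss of thiazole orange fluorescence as the dye is displaced from duplex DNA; 0% = ThO with dsDNA and no compound and -100% = ThO without dsDNA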
Endo IV inh = counter-screen for APE1 inhibitors: inhibitors of E. coli endonuclease IV. AID 2565. E. coli Endo IV, fluorogenic AP-site DNA cleavage. Potency, µM (highest dose often 27.1 µM), without a hit: top-dose activity change, negative = inhibition, most hits filed as inhibitors. shares compounds with APE1 inh-1. 560 tested, 4% active;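 also: plate controls were uninhibited enzyme wells for no effect and no enzyme buffer wells for full effect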
APE1 inh-2 = APE1 (human) endonuclease inhibition, confirmation | shares compounds with APE1 inh-1 | Potency, µM (doses to about 57.1 µM), for inactives: at the top dose activity change, negative = inhibition, usual class: inhibitors | 750 tested, 44% active | AID 2572 | purified APE1, fluorogenic abasic-site DNA cleavage; also: nearly all actives have a fitted effect of over 30% in size
APE1 FP inh = compounds that displace a DNA probe from human APE1; shares compounds with APE1 inh-1; APE1 binding to TAMRA-labelled double-stranded DNA, fluorescence polarization displacement; Potency, µM (doses to about 28.5 µM), inactives show top-dose activity, negative = inhibition, usual class: inhibitors; 480 tested, 7% active; AID 2573
* hit, by the source's call; i = inactive; ? = inconclusive; nt = not tested or not shown; ! = not confirmed by another sample; [ ] = remark or other dose. Calls follow the shape of the dose curve; as a rule, active = well fitted curve in the direction sought with a large enough effect; inconclusive = small, poorly fitted or top-dose-only effect, or another doubt; inactive = no such curve, though single readings can be large; an effect the other way counts as inactive or inconclusive. Unless noted, % is scaled to controls: 0 for no effect and ±100 for the full control effect; potency is read from the fitted curve at half-maximal effect.

SMILES | FEN1 inhibitor | RECQ1 inh | PGK inhibitor | BLM inh | APE1 inh-1 | GLS inh | APE1 dye cs | Endo IV inh | APE1 inh-2 | APE1 FP inh
COc1cc(OC)c(OC)cc1/C=C/c1ccc2ccccc2n1 | -19% | nt | nt | nt | nt | nt | nt | nt | nt | nt
Cc1ccc(NC(=O)CSc2nc(N)cc(=O)[nH]2)cc1Cl | 2% | -28% | 5% | -4% | 35µM* | -5% | ? | 0% | -5%[24.4 µM] | -4%
C/C(=N\NC(=O)c1ccc2nc[nH]c2c1)c1ccc([N+](=O)[O-])cc1 | nt | -5% | nt | 5% | 3% | nt | nt | nt | -22% | nt
Oc1c(Br)cc(/C=N/n2c(-c3ccccc3)n[nH]c2=S)c(O)c1Br | ? | nt | -14% | -5% | 4% | 0% | nt | nt | nt | nt
CC(O)[C@@H]1NC(=O)[C@H](CCCN)NC(=O)[C@@H](Cc2c[nH]c3ccccc23)NC(=O)[C@H](Cc2ccc(O)cc2)NC(=O)[C@@H](NC(=O)[C@H](N)Cc2ccccc2)CSSC(C)(C)C(C(=O)N[C@H](C(N)=O)[C@@H](C)O)NC1=O (stereo partly specified) | nt | 11% | nt | 1% | -1% | nt | nt | nt | nt | nt
Cc1nc(SCC(=O)O)c(C#N)c2c1CCCC2 | -6% | -27% | -16% | -2% | ? | ? | nt | nt | ? | nt
O=C(COC(=O)c1ccc([N+](=O)[O-])s1)Nc1ccc(F)cc1 | -17% | nt | -8% | nt | ? | -3% | nt | nt | nt | nt
CCCC[C@H](NC(=O)[C@H](CC(C)C)NC(=O)CNC(=O)[C@@H](NC(=O)[C@H](Cc1ccccc1)NC(=O)[C@H](CO)NC(=O)[C@@H](N)CC(=O)O)C(C)C)C(N)=O | nt | -12% | nt | -1% | -1% | nt | nt | nt | nt | nt
CC(C)(C)OC(=O)CN1C(=O)S/C(=C\c2ccc(-c3cccc(C(=O)O)c3)o2)C1=O | nt | nt | nt | 0% | -28% | nt | nt | nt | nt | nt
Cc1cc(/C=C2\C=Cc3ccccc32)cc(C)c1N | -25% | nt | nt | nt | nt | nt | nt | nt | nt | nt
COc1ccc(NC(=O)[C@@H]2CC=C[C@@H]3CCN(C4CC4)C(=O)[C@@H]32)cc1 | -5% | nt | nt | nt | nt | nt | nt | nt | nt | nt
CCOc1cc(C(N)=O)cc(Cl)c1OCc1ccccc1 | -20% | i | 4% | -11% | ? | -2% | nt | nt | nt | nt
COc1ccc2nc(C)cc(SCC(=O)N/N=C/c3ccc(O)c(O)c3)c2c1 | ? | ? | ? | -13% | ? | ? | ? | 115% | 7.9µM* | 3%
Cc1cc2nc(-c3ccc(SCc4ccc(C(=O)O)cc4)nc3)[nH]c2cc1C | ? | -8% | -10% | ? | 4% | -22% | nt | nt | 40µM* | nt
Nc1cc(S(=O)(=O)O)cc2ccc(S(=O)(=O)O)cc12 | -10% | nt | -7% | nt | nt | -16% | nt | nt | nt | nt
COc1ccc2nc(-c3cccc(F)c3)sc2c1 | nt | nt | nt | nt | -1% | nt | nt | nt | nt | nt
Cc1cccc(CN2Cc3cccc4c3[C@H](C=CC4)CC2=O)c1 | 5% | nt | nt | nt | nt | nt | nt | nt | nt | nt
O=S(=O)(O)c1ccc2c(c1)-c1nc-2nc2[nH]c(nc3nc(nc4[nH]c(n1)c1ccc(S(=O)(=O)O)cc41)-c1ccc(S(=O)(=O)O)cc1-3)c1ccc(S(=O)(=O)O)cc21 | nt | 0.56µM* | nt | 1.6µM* | 0.32µM* | nt | 0.56µM* | -93%[57.1 µM] | 0.05µM* | 0.14µM*
[N-]=[N+]=Nc1ccc(C(=O)CSC[C@H](NC(=O)CC[C@H](N)C(=O)O)C(=O)NCC(=O)O)cc1 | nt | -5% | nt | nt | ? | nt | nt | -23%[57.1 µM] | -61% | nt
O=C(NN=C1c2ccccc2-c2ccccc21)c1ccccc1 | -3% | ? | 5% | 55% | 13µM* | 6% | nt | nt | -28% | nt
COc1cc([N+](=O)[O-])cc(/C=N/NC(=O)CC#N)c1O | nt | ? | nt | -15% | ? | nt | -7% | 1% | ? | ?
COc1ccc(C(=O)C[n+]2ccc(Cl)c3ccc(Cl)cc32)cc1 | -7% | nt | nt | nt | nt | nt | nt | nt | nt | nt
Cc1c(O)cc2c(c1O)C(=O)CC(c1ccc(O)cc1)O2 (stereo unspecified) | ? | 25µM* | -26% | -25% | 1.6µM* | -28% | -11% | -3% | 4.5µM* | ?
CCOc1cc(/C=C2\C(=O)N(c3ccc(C(N)=O)cc3)N=C2C)ccc1OC(=O)c1cccs1 | -2% | -1% | -8% | -17% | 28µM* | ? | ? | -10% | -7%[24.4 µM] | -6%
COc1ccc2cc3cc(C(=O)NCc4cccs4)oc3nc2c1 | ? | -7% | -13% | -23% | 1% | 3% | nt | nt | -12% | nt
O=c1c(O)c(-c2ccc(O)cc2O)oc2cc(O)cc(O)c12 | 28µM* | 7.1µM* | nt | -10% | 14µM* | nt | nt | 5%[57.1 µM] | -24% | nt
Cc1cc(C)nc(N2N=C(CSc3ccc(Cl)cc3)CC2=O)n1 | -13% | -6% | i | 0% | 2.8µM* | 1% | -10% | -1% | ? | -3%
O=C(O)C#CC(=O)O | 0% | nt | nt | nt | nt | nt | nt | nt | nt | nt
